Compound activity deposited in PubChem by National Center for Advancing Translational Sciences (NCATS).
Hits are enriched below; roughly 3.6% of the tested compounds scored in any of these assays.
PMP22 txn prim = modulates PMP22 transcription in S16 Schwann cells | S16 Pmp22-F2sN Schwann cells, FLuc/NLuc coincidence luminescence, 24 h | Potency, µM (series often up to 57.5 µM), usual class: inhibitors | hit rate 2% among 43,000; active = clear falling dose curves in both reporters; inconclusive = both reporters move, but less clearly or upward; inactive = either reporter flat; the % is the NLuc reporter signal
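Rat S16 Pmp22-F2sN cells, 500-1,000/well in phenol red-free DMEM + 10% FBS, compound-treated 24 h (37C, 5% CO2). Luminescence: FLuc read, Stop&Glo added, NLuc read.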
SKOV3 invasion = blocks SKOV3ip1 adhesion and invasion in omental model; hit rate 0.1% among 46,000; SKOV3ip1-GFP adhesion/invasion on 3D omental model, fluorescence; Potency, µM (series often up to 45.8 µM), actives largely listed as inhibitors; AID 1963576; also: nearly all actives have a fitted effect of over 65% in size
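Primary human omental fibroblast/mesothelial 3D culture pre-formed 48 h. SKOV3ip1-GFP cells added with compounds (0.36-46 umol/L), incubated 2 h RT/16 h 37 C, fixed; GFP cells quantified at 488/509 nm.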
HTT-AS promoter = HTT-AS promoter activation. Potency, µM (highest dose often 57.5 µM), most hits filed as activators. HEK293 HTT-AS promoter firefly luciferase reporter, 24 h; response scale: percent change from vehicle, -100% = no light. hit rate 0.24% among 48,000; also: nearly all actives have a fitted effect of over 55% in size
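Firefly luciferase signal from promoter-reporter HEK293 cells was scaled between vehicle (0%) and zero RLU (-100%). Compounds were tested at final concentrations of up to 57.5 uM over 24 h at 37 degrees C. PTC124 at 50 uM final served as control inhibitor.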
mTORC1 inh = inhibitors of mTORC1 signaling in Tsc2-/- p53-/- MEF cells; Tsc2-/- p53-/- MEF, phospho-rpS6 immunofluorescence/PI, 24 h; AID 493208; hit rate 0.78% among 44,000; Potency, µM (series often up to 38.3 µM), most hits filed as inhibitors; also: nearly all actives have a fitted effect of over 50% in size
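Read-out: phospho-S6 Alexa-488 intensity over PI intensity per well, scored as % active cells using thresholds from rapamycin (7.5 nM) and DMSO controls. Tsc2-/-, p53-/- MEFs exposed to compound for 24 h; PI cell count recorded as viability.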
S16 viability = toxic to S16 Pmp22-F2sN Schwann cells. S16 Pmp22-F2sN Schwann cells (luciferase reporters placed in the Pmp22 gene) viability, CellTiter-Glo, 24 h. Potency, µM (doses to about 57.5 µM), hits mostly cytotoxic. hit rate 0.48% among 43,000. AID 1508642; also: nearly all actives have a fitted effect of over 65% in size
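CellTiter-Glo counter-screen, qHTS, 1536-well. Cells: S16(c9) Pmp22-F2sN, 500-1,000/well in DMEM + 10% FBS. Cpd 23 nL pin transfer, 24 h, 37C/5% CO2. Read: luminescence, CCD imager.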
HTT prom inh = inhibitors of huntingtin promoter activity; HEK293 HTT promoter firefly luciferase reporter, 24 h; Potency, µM (highest dose often 57.5 µM), most hits filed as inhibitors; hit rate 0.93% among 48,000; AID 1508623; also: nearly all actives have a fitted effect of over 50% in size
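Firefly luciferase signal from promoter-reporter HEK293 cells was scaled between vehicle (0%) and zero RLU (-100%). Compounds were tested at final concentrations of up to 57.5 uM over 24 h at 37 degrees C. PTC124 at 50 uM final served as control inhibitor.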
Hits are given with their value. Unless noted, calls follow the shape of the dose curve; as a rule, active = well fitted curve in the direction sought with a large enough effect; inconclusive = small, poorly fitted or top-dose-only effect, or another doubt; inactive = no such curve, though single readings can be large; an effect the other way counts as inactive or inconclusive.

`Cn1c(C(=O)NCCc2ccccc2)cc2c(=O)n3ccccc3nc21` gave PMP22 txn prim inactive, SKOV3 invasion inactive, HTT-AS promoter inconclusive, mTORC1 inh inactive, S16 viability inactive and HTT prom inh inactive.
COc1ccc(C(=O)NCC(c2ccc3c(c2)OCO3)N2CCN(c3ccc(F)cc3)CC2)cc1 (configuration not stated) was read as PMP22 txn prim inconclusive, SKOV3 invasion inactive, HTT-AS promoter inactive, mTORC1 inh inactive, S16 viability inactive and HTT prom inh inconclusive.
Cc1ccc(-n2cc(-c3ccccc3)nc2S(=O)(=O)CC(=O)Nc2ccc(F)cc2)cc1 was read as PMP22 txn prim inconclusive, SKOV3 invasion inactive, HTT-AS promoter 3.2µM, mTORC1 inh inactive, S16 viability inactive and HTT prom inh inactive.
`CNC(=O)c1ccc2c(c1)N=C(C)c1cc(C)ccc1S2` gave PMP22 txn prim inactive, SKOV3 invasion inactive, HTT-AS promoter inactive, mTORC1 inh inactive, S16 viability inactive and HTT prom inh inactive.
For Cc1ccc(-c2c(C)n3c4c(=O)n(C)c(=O)n(C)c4nc3n2CCO)cc1 the results were PMP22 txn prim 4.8µM, SKOV3 invasion inactive, HTT-AS promoter inactive, mTORC1 inh inactive, S16 viability inconclusive and HTT prom inh 2µM.
For Cc1ccccc1NC(=O)c1c(NC(=O)C(F)(F)F)sc2c1CCCCC2 the results were PMP22 txn prim 11.5µM, SKOV3 invasion inactive, HTT-AS promoter inactive, mTORC1 inh inactive, S16 viability inconclusive and HTT prom inh 2µM.
`CC(=O)O[C@H]1CC[C@@]2(C)C(=CC[C@@H]3[C@@H]2CC[C@]2(C)C(C(C)=O)=CC[C@@H]32)C1` gave HTT-AS promoter inactive and HTT prom inh inactive.
`COc1ccc(N(Cc2ccccc2)C(=O)c2nc(SC)ncc2Cl)cc1` gave PMP22 txn prim inconclusive, SKOV3 invasion inactive, HTT-AS promoter inactive, mTORC1 inh inactive, S16 viability inconclusive and HTT prom inh 20µM.
`CC(C)c1nnc(NC(=O)c2nc(S(=O)(=O)Cc3ccccc3)ncc2Cl)s1` gave PMP22 txn prim inconclusive, SKOV3 invasion inconclusive, HTT-AS promoter inactive, mTORC1 inh inconclusive, S16 viability inconclusive and HTT prom inh inconclusive.
`CCC1=Nc2cc(C(=O)NC3CCCC3)ccc2Sc2ccc(Cl)cc21` gave PMP22 txn prim 8.4µM, SKOV3 invasion inactive, HTT-AS promoter inactive, mTORC1 inh inconclusive, S16 viability inconclusive and HTT prom inh inconclusive.
CS(=O)(=O)N1CCc2cc(C(=O)NCCc3ccccc3)ccc21 was read as PMP22 txn prim inactive, SKOV3 invasion inactive, HTT-AS promoter 3.2µM, mTORC1 inh inactive, S16 viability inactive and HTT prom inh inactive.
Screening CCOC(=O)c1c(-c2ccccc2)csc1NC(=O)c1nc(S(=O)(=O)CC)ncc1Cl returned PMP22 txn prim 4.5µM, SKOV3 invasion inconclusive, HTT-AS promoter inactive, mTORC1 inh inconclusive, S16 viability 11.2µM and HTT prom inh inconclusive.
For COc1ccc(-c2nc3ccccc3s2)cc1NC(C)=O the results were PMP22 txn prim inconclusive, SKOV3 invasion inactive, HTT-AS promoter 1.4µM, mTORC1 inh inactive, S16 viability inactive and HTT prom inh inactive.
`CCC(=C(c1ccc(O)cc1)c1ccc(OCCNC)cc1)c1ccccc1` gave SKOV3 invasion inactive, HTT-AS promoter inactive and HTT prom inh inconclusive.
For CCOc1ccccc1OCCNC(C)Cc1ccc(OC)c(S(N)(=O)=O)c1 (configuration not stated) the results were SKOV3 invasion inactive, HTT-AS promoter inactive and HTT prom inh inactive.
COc1cc(C(=O)Nc2sc3c(c2C#N)CCCC3)c(Br)c(OC)c1OC was read as PMP22 txn prim 13.4µM, SKOV3 invasion inactive, HTT-AS promoter inactive, mTORC1 inh inactive, S16 viability inconclusive and HTT prom inh inactive.
